Screening data as filed in PubChem.
Gal4-VP16 FLuc – counter-screen for ROR gamma inhibitors: Gal4-VP16 reporter | Drosophila S2 Gal4-VP16 UAS-luciferase, luminescence, 20 h | Potency, µM (titrated, usually from 53.6 µM), without a hit: at the top dose activity, negative = inhibition, usual class: inhibitors | 3.5% of 310,000 active;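 also: Gal4-VP16 expression switched on by copper sulfate through the metallothionein promoter; % is scaled to controls: 0 for no effect and ±100 for the full control effect; nearly all actives have a fitted effect of over 50% in size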
MCF10A rereplic – DNA re-replication induction in MCF 10a cells. Potency, µM (doses to about 46.1 µM), for the others: at the top dose activity, positive = re-replication, actives largely listed as activators. MCF 10A DNA re-replication, Hoechst nuclear intensity, 48 h. 2.9% of 350,000 active; also: % of control where 0% means no effect; nearly all actives have a fitted effect of over 50% in size
RORg inh – inhibitors of mouse ROR gamma transcriptional activity; 5.4% of 310,000 active; Drosophila S2 Gal4-RORgamma UAS-luciferase reporter, 20 h; Potency, µM (highest dose often 53.6 µM), without a hit: at the highest dose activity change, negative = inhibition, usual class: inhibitors; P51450; AID 2551; also: % is scaled to controls: 0 for no effect and ±100 for the full control effect; nearly all actives have a fitted effect of over 60% in size
Target sequence (P51450 whole entry, looked up, the tested form may be a part): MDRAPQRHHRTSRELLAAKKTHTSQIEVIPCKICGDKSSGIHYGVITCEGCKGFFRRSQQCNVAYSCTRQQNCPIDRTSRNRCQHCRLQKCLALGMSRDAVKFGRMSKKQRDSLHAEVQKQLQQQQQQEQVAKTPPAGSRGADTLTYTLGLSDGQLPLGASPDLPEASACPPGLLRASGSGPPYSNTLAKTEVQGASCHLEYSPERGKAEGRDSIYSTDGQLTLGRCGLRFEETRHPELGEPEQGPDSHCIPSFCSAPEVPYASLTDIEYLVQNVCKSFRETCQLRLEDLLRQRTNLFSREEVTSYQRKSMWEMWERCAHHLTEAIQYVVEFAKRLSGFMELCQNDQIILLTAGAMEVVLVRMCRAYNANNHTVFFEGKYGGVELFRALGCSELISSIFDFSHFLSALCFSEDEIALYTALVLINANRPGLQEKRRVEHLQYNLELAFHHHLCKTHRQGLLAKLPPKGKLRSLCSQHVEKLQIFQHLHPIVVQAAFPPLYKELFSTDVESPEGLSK
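Drosophila S2 cells stably expressing Gal4-DBD/mouse RORγ fusion under metallothionein promoter plus UAS-luciferase; compound 1 h, then 700 uM CuSO4 induction for 20 h at ambient temperature; inhibition read as reduced luminescence.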
ELG1 repair inh – inhibitors of ELG1-dependent DNA repair in HEK293T cells; AID 504467; 2.3% of 330,000 active; HEK293T ELG1-luciferase reporter, luminescence, 16 h; DNA damage induced by 5-fluorouridine; Potency, µM (highest dose often 46.1 µM), for the others: at the highest dose activity change, negative = inhibition, actives largely listed as inhibitors; also: % is scaled to controls: 0 for no effect and ±100 for the full control effect; nearly all actives have a fitted effect of over 55% in size
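Step one: seed 2,000 cells per well. Step two: pin-transfer compound or DMSO alongside 5-fluorouridine. Step three: incubate 16 hr, 37 °C, 5% CO2. Step four: add ONE-Glo, wait 30 min, read luminescence.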
SW480 rerep – induces DNA re-replication in SW480 colon adenocarcinoma cells. SW480 DNA re-replication, Hoechst DNA content imaging, 48 h. Potency, µM (doses to about 46.1 µM), inactives show at the top dose re-replication activation, usual class: activators. 1.8% of 340,000 active. AID 624297; also: % of control where 0% means no effect; nearly all actives have a fitted effect of over 55% in size
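Hoechst fluorescence of nuclei (405 nm excitation, 500-530 nm emission) measured by plate-scanning imager after 48 hr compound exposure at 37 C; re-replication scored as increased number of nuclei with elevated intensity.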
* = called active by the depositor; ? = inconclusive; . = no result given; [ ] = dose if it differs, or a comment. Hits are enriched below; roughly 10% of the tested compounds scored in any of these assays. Calls follow the shape of the dose curve; as a rule, active = well fitted curve in the direction sought with a large enough effect; inconclusive = small, poorly fitted or top-dose-only effect, or another doubt; inactive = no such curve, though single readings can be large; an effect the other way counts as inactive or inconclusive. Potency is read from the fitted curve at half-maximal effect.

SMILES	Gal4-VP16 FLuc	MCF10A rereplic	RORg inh	ELG1 repair inh	SW480 rerep
Cc1ccc(C(=O)Nc2nnc(C)s2)cc1	-17.6%	-13.1%	10µM*	?	?
CCOC(=O)c1nnn(-c2nc(N3CCCC3)nc(N3CCCC3)n2)c1-c1ccccc1	-4.8%	6.4%	-16.8%	-14.4%	16.5%
COc1ccc(CC(=O)N/N=C/C=C/c2cccc([N+](=O)[O-])c2)cc1OC	16.7%	2.4%	-4.0%	-24.4%	-9.0%
Cc1cc(N/N=C/c2ccccc2F)nc(NCc2ccccc2)n1	-11.5%	6.0%	2.9%	0.0%	-6.8%
COC(=O)CC(CP(=O)(O)CN(C)C=O)C(=O)OC (stereo unspecified)	-7.9%	-3.8%	7.3%	-4.5%	-10.7%
Cc1ccc(N=C2NC(=O)/C(=C\c3ccsc3)S2)c(C)c1	?	18.4µM*	?	-26.8%	2.9%
Cc1ccc(S(=O)(=O)N2CCCCC2)cc1NC(=O)Cn1cnc2c1c(=O)n(C)c(=O)n2C	.	3.5%	.	7.3%	-0.2%
O=C(c1ccc(F)cc1)N1CCOC(c2nc(-c3ccc(F)cc3)no2)C1 (stereo unspecified)	.	36.5%	.	8.7%	-3.6%
CCCNC(=O)Nc1cccc(C(=O)OC)c1	8.1%	9.4%	17.0%	?	12.9%
COc1cc(C(=O)NCC(c2ccco2)N2CCCC2)ccc1OCc1ccc(Cl)cc1Cl (stereo unspecified)	.	18.4µM*	.	.	?
CCCn1c2ccc(C)cc2c2nnc(SCCN3CCCCC3)nc21	-5.9%	?	-15.6%	11.4%	?
COc1ccc(NC(=O)c2sc3nc(C)nc(N4CCN(c5ccccn5)CC4)c3c2C)cc1Cl	-4.7%	?	-0.1%	3.26µM*	26.5%
COc1nc(-c2ccccc2)nc(-c2ccccc2)c1C	.	23.1µM*	.	.	6.1%
O=S(=O)(NCCOc1ccccc1F)c1cccc(Br)c1	.	3.5%	.	-1.3%	-14.2%
Cc1nc(-c2ccc(S(=O)(=O)NCc3cccnc3)s2)cs1	?	5.5%	?	?	-6.2%
CCOC(=O)c1cccc(NC(=S)NC(=O)c2cccnc2)c1	?	-11.9%	12.6µM*	13.3%	-9.0%
O=C(Nc1nccs1)c1ccc(-c2cccc([N+](=O)[O-])c2)o1	-17.0%[10 µM]	2.1%[9.22 µM]	-23.7%	?	-5.7%
O=c1[nH]c(Cc2ccccc2)nc2scc(-c3ccccc3)c12	8.7%	?	?	14.6%	-1.8%
c1ccc(CSc2nc3ncccn3n2)cc1	.	-8.6%	.	?	-15.3%
Cn1nccc1C(=O)Nc1sc2c(c1C#N)CCCC2	?	-13.3%	?	19.6%	2.3%
O=C(COC(=O)c1ccccc1O)Nc1cccc2ccccc12	.	-4.9%	.	?	-7.0%
CCOC(=O)OCC1OC(c2ccc(C(C)=O)cc2)C=CC1OC(=O)OCC (stereo unspecified)	-18.5%[10 µM]	.	2.1%[10 µM]	.	.
O=c1c(-c2cccs2)nc2cnc(N3CCNCC3)nc2n1Cc1cccs1	8.91µM*	.	17.8µM*	.	.
O=C(O)CCSc1nnc(-c2ccc3c(c2)OCO3)o1	3.98µM*	-1.1%	2.82µM*	-1.4%	-2.0%
CN(C)c1ccc(/C=C(\Cl)c2nc3ccccc3s2)cc1	-23.1%	7.31µM*	23.4%	?	?
SMILES	Gal4-VP16 FLuc	MCF10A rereplic	RORg inh	ELG1 repair inh	SW480 rerep
CCCN1CCC(Oc2cccc(C(=O)NCCc3ccccc3)c2)CC1	6.4%	18.3%	-6.9%	?	14.5%
Cc1nn2c(NCCN3CCOCC3)c3c(nc2c1-c1ccccc1)CCCC3	3.55µM*	?	1.58µM*	16.4µM*	-5.8%
CN(C)c1cccc(-c2nnc(SCCCC#N)o2)c1	?	1.8%	11.2µM*	?	-4.8%
COc1ccc(N2C(=O)c3ccc(C(=O)Nc4ccccc4O)cc3C2=O)cc1	-16.7%	2.91µM*	19.1%	-1.4%	-40.7%
COc1ccc(N2CCN(C(=O)c3ccc(CNS(=O)(=O)c4ccc(C)cc4)cc3)CC2)cc1	-1.4%	?	?	-12.9%	-8.3%
CCC(=O)Nc1ccc(/C(C)=N/NC(=O)c2c(Br)c(C)nn2C)cc1	6.1%	10.4%	10.4%	?	11.6%
O=C(NC(=S)NNC(=O)c1ccccc1O)c1cccc([N+](=O)[O-])c1	-1.2%	3.1%	-33.5%	-18.1%	-75.7%
O=C(c1ccco1)N1CCN(C(=O)c2cccs2)CC1	-4.5%	1.84µM*	18.2%	-3.5%	6.51µM*
O=C(N/N=C/c1ccc(-c2cccc([N+](=O)[O-])c2)o1)c1ccccc1O	2.24µM*	?	3.16µM*	?	?
CCC(=O)Nc1nc2ccccc2n1Cc1ccccc1	2.24µM*	6.4%	0.708µM*	?	5.6%
O=C(CNC(=S)NC(=O)c1cccc([N+](=O)[O-])c1)c1ccccc1	12.6µM*	31.8%	7.08µM*	?	2.3%
Cn1c(CSCc2ccc(Cl)c(Cl)c2)n[nH]c1=S	3.98µM*	8.2%	5.62µM*	-3.3%	2.5%
C/C(CC(=O)NC1CCCCC1)=N\NC(=O)c1ccc(Br)cc1	11.2µM*	-2.2%	12.6µM*	-0.3%	-2.1%
COc1ccc(N(CC(=O)NCCC2=CCCCC2)S(=O)(=O)c2ccc(C)cc2)cc1	7.0%	.	-2.8%	-10.7%	.
COCCNC(=S)N(CCc1c(C)[nH]c2ccc(F)cc12)Cc1cccs1	?	23.4%	7.94µM*	?	-0.4%
Cn1c(SCc2ccccc2F)nnc1-c1ccccn1	3.7%	-10.8%	0.5%	?	-5.4%
Cc1ccc(-c2nc3ccccc3n3c(C)nnc23)cc1	-2.8%	.	-8.6%	4.0%	.
Cc1ccc(C2CC(c3cccs3)=NN2S(=O)(=O)c2ccc(C)cc2)cc1 (stereo unspecified)	-10.5%	-0.9%	-2.1%	2.0%	5.9%
COc1cccc(OCCN2CCN(c3ncnc4c3cnn4-c3ccccc3)CC2)c1	-2.7%	18.4µM*	7.8%	?	21.0%
CCOC(=O)c1ccc([N+](=O)[O-])c(CS(=O)(=O)c2ccc(Cl)cc2)c1	0.8%	20.6µM*	23.5%	-7.8%	-0.8%
Cc1ccc(/C=N/NC(=O)c2ccc(C(=O)N/N=C/c3ccc(C)s3)o2)s1	-20.7%	?	8.91µM*	-6.0%	-3.7%
N#CC1=C(N)SC2(CCCCC2)SC1c1ccccc1 (stereo unspecified)	?	2.0%	6.31µM*	16.6%	4.0%
CCOC(=O)C1CCN(C(=O)CS(=O)(=O)Cc2nc(-c3ccccc3Cl)oc2C)CC1	-1.8%	-1.0%	0.7%	-14.9%	-23.6%
